# Results filed as inconclusive are left out. Where a call stands in place of a potency, no number is given. Active and inactive are the calls of the source. The call rests on the fitted dose curve; in most records, active means well fitted inhibition curve with a large enough effect in the signal ratio in the repeat runs, with a control signal flat; inconclusive means weak or mixed curves, or effect the other way; inactive means flat fitted curve, though single readings scatter; the % refers to the signal ratio.
# Target: D(2) dopamine receptor (Homo sapiens) (UniProt P14416)
# Assay: Dopamine D2 receptor (DRD2) small molecule antagonists, cell-based qHTS assay (AID 1963595)
# Details: HEK293-DRD2 cAMP HTRF antagonist mode; series mostly up to 92.4 µM
# Text: National Center for Advancing Translational Sciences [NCATS]
# Division of Preclinical Innovation [DPI]
# U.S. Environmental Protection Agency [EPA]
# National Institutes of Environmental Health Sciences [NIEHS]
# National Toxicology Program [NTP]
# U.S. Food and Drug Administration [FDA]
# DRD2 is the D2 subtype of the dopamine receptor, which is coupled to Gi subtype of G protein-coupled receptor. This G protein-coupled receptor inhibits adenylyl cyclase activity. The DRD2-HEK293 cell line stably expressing D2 dopamine receptor can be used for screening agonists and antagonists of interactions between D2 and its ligands. The Hek293-DRD2 cAMP assay is based on HTRF technology. It measures changes of cAMP accumulation in response to Gi coupled GPCR activation or inhibition.
# Tox21 Assay Protocol Summary:
# DRD2-Hek293 cells were dispensed at 600 cells/3uL/well in 1536-well white plates using a Multidrop Dispenser. After the assay plates were incubated at a 37 C/5% CO2 incubator for 24 h, 1 uL of Ro20-1724 at final concentration of 0.1 mM was transferred to the assay plate by a Flying Reagent Dispenser. Following Ro20-1724 addition, 23 nL of compound dissolved in DMSO, positive controls or DMSO only was added to the assay plates via Wako pintool station. The assay plates were incubated at room temperature for 10 min. Next, 1 uL of mixture of NKH477 (final concentration at 200 nM) and quinpirole (final concentration at 12 nM) was added into the plates. After the assay plates were incubated at room temperature for an additional 30 min, 2.5 ul/well of cAMP-d2 and 2.5 ul/well of anti-cAMP-cryptate were added respectively into the assay plates using a Flying Reagent Dispenser. The plates were incubated at room temperature for 1 h. The fluorescence intensity in the plates was measured at 340 nm excitation and 665 & 620 nm emission by an Envision plate reader.
# Chain of D(2) dopamine receptor (Homo sapiens) (P14416 whole entry, looked up): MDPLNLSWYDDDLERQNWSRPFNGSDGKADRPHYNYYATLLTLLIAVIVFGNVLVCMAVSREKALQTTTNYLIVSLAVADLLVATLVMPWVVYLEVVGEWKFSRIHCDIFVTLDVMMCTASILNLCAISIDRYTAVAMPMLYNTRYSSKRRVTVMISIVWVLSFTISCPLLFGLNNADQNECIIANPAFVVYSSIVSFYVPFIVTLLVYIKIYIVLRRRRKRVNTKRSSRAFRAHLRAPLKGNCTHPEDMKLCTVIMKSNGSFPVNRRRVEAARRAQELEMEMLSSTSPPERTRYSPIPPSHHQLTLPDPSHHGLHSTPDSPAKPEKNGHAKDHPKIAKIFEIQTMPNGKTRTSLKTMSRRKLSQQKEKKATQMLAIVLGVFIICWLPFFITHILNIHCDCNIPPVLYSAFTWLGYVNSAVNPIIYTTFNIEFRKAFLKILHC
row,SMILES,Potency
1,CCCCCCCCCCCCc1ccccc1O,inactive
2,c1ccc2cc3c(ccc4ccccc43)cc2c1,inactive
3,CN(C)CCOC(C)(c1ccccc1)c1ccccn1 (stereo not given),inactive
4,O=c1c(O)c(-c2ccc(O)cc2)oc2cc(O)cc(O)c12,inactive
5,CCOC(=O)CC(=O)OCC,inactive
6,CCCCCNCCCCC,inactive
7,Nc1ccc(O)c(C(=O)O)c1,inactive
8,C=C(C)C(=O)OCC(CC)(COC(=O)C(=C)C)COC(=O)C(=C)C,inactive
9,CCOC(=O)C(C#N)=C(c1ccccc1)c1ccccc1,inactive
10,NS(=O)(=O)O,inactive
11,Cc1ccc(C)c(OCCCC(C)(C)C(=O)O)c1,inactive
12,C=CC(=O)NC(C)(C)CS(=O)(=O)O,inactive
13,OC[C@H]1O[C@@H](Oc2ccc(O)cc2)[C@H](O)[C@@H](O)[C@@H]1O,inactive
14,CC(C)=CCO,inactive
15,CC(CCl)OP(=O)(OC(C)CCl)OC(C)CCl (stereo not given),inactive
16,O=C(Oc1ccccc1)c1ccccc1O,inactive
17,CCCCCC(N)=O,inactive
18,Cc1cc(C)c(O)c(C)c1,inactive
19,NC(=O)OCC(COC(N)=O)c1ccccc1,inactive
20,C#C[C@]1(O)CC[C@H]2[C@@H]3CCc4cc(OC)ccc4[C@H]3CC[C@@]21C,inactive

row,SMILES,Potency
1,C/C=C(C)/C=C/C=C(C)C,inactive
2,CN(C)c1nc(N(C)C)nc(N(C)C)n1,inactive
3,O=C(O)c1ccccc1,inactive
4,CCC1(c2ccccc2)C(=O)NCNC1=O,inactive
5,C[C@]12C[C@H](O)[C@H]3[C@@H](CCC4=CC(=O)CC[C@@]43C)[C@@H]1CC[C@@H]2C(=O)CO,inactive
6,O=c1ccc2ccccc2o1,inactive
7,COc1ccc2[nH]cc(CCNC(C)=O)c2c1,inactive
8,Brc1cc(Oc2cc(Br)c(Br)c(Br)c2Br)c(Br)c(Br)c1Br,inactive
9,C/C=C/c1ccc(O)c(OC)c1,inactive
10,C/C=C/C(=O)N(CC)c1ccccc1C,inactive
11,O=C(Cl)c1c(Cl)c(Cl)c(C(=O)Cl)c(Cl)c1Cl,inactive
12,CCCCCCCCCCCCCO,inactive
13,COc1ccccc1OCC(O)CO (stereo not given),inactive
14,O=Cc1ccc(CO)o1,inactive
15,COC(=O)c1ccccc1,inactive
16,c1ccc2[nH]c(-c3cscn3)nc2c1,inactive
17,CCCCOCCOCCOC(C)=O,inactive
18,CCc1nc(N)nc(N)c1-c1ccc(Cl)cc1,inactive
19,CN1C(C(=O)Nc2ccccn2)=C(O)c2ccccc2S1(=O)=O,inactive
20,COCC(=O)O,inactive

# — PubChem BioAssay (Tox21)
